The record followed here is PubChem BioAssay (EPA / NIEHS).

SMILES strings stand for the structures. Several values for one entry are separate records, joined by “and”; a condition that tells them apart may be missing. Equal values may be shown once. Activity calls are given as the source filed them. Rule for the calls: active = hit-call score of the fitted dose curve at least 0.9, where 1 is the maximum; inactive = score below 0.9.

The nature of test [1]: ATG_CRE_CIS: Attagene CIS-FACTORIAL HepG2 Assay for human cAMP Responsive Element (CRE) binding protein 3 (AID 2282926). Conditions: HepG2 CRE cis-reporter, Attagene multiplexed mRNA; actives raise or lower the signal. The essentials: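 Assay format: transient reporter transfection of HepG2, 24 h treatment, total RNA isolation with DNase I step. Reporter abundance read by fluorescence after PCR and capillary separation; DMSO-normalised gain or loss fitting.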

Test [2] concerns the target CCAAT/enhancer-binding protein beta (Homo sapiens) (UniProt P17676). The test is described as follows: ATG_C_EBP_CIS: Attagene CIS-FACTORIAL HepG2 Assay for human CCAAT/Enhancer Binding Protein (C/EBP) beta (AID 2282927). Conditions: HepG2 Attagene cis-factorial transcription factor reporter; actives raise or lower the signal. An outline of the steps:
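HepG2 transiently transfected with multiplexed reporter units under cis-regulatory promoters reporting endogenous C/EBPb activity. After 24 h exposure, reporter mRNA assayed by RT-PCR, fluorescent labelling, HpaI digestion and capillary electrophoresis; bidirectional fitting versus DMSO.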

Test [3] can be described thus: ATG_CMV_CIS: Attagene CIS-FACTORIAL HepG2 Assay for human CMV (Internal Marker) (AID 2282928).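 Note: endpoint acts as a background internal control marker rather than a target.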 The note with it: HepG2 CMV promoter reporter, transcription factor profiling; actives raise or lower the signal. An outline of the steps:
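24 h chemical treatment, HepG2 with transient multi-reporter transfection; RNA → oligo(dT) RT → PCR → 6-FAM extension → HpaI digest → CE fluorescence. Bidirectional fit, DMSO negative control.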

Test [4] is described as follows: ATG_DR4_LXR_CIS: Attagene CIS-FACTORIAL HepG2 Assay for human Liver X Receptor (LXR), DR4 submotif (AID 2282929). Conditions: HepG2 Attagene DR4 cis-reporter, mRNA transcription; actives raise or lower the signal. An outline of the steps:
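DR4 cis-reporter in HepG2, 24 h exposure. Detection: RT-PCR, 6-FAM labelling, CE fragment analysis. Endpoint fitted bidirectionally, DMSO = baseline.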

Test [5] addresses Aryl hydrocarbon receptor (Homo sapiens) (UniProt P35869). The test is described as follows: ATG_Ahr_CIS: Attagene CIS-FACTORIAL HepG2 Assay for human Aryl Hydrocarbon Receptor (Ahr) (AID 2282930). Conditions: HepG2 AhR cis-factorial reporter transcription; actives raise or lower the signal. An outline of the steps: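 HepG2 cells transiently transfected with cis-element-driven multiplexed reporter units; endogenous AhR activity read as reporter mRNA 24 h after dosing, via RT-PCR, 6-FAM labelling, HpaI digestion and capillary electrophoresis. Bidirectional fit relative to DMSO.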

The nature of test [6]: ATG_AP_1_CIS: Attagene CIS-FACTORIAL HepG2 Assay for human Activator Protein 1 (AP-1) (AID 2282931). Conditions: HepG2 Attagene cis-factorial AP-1 reporter mRNA; actives raise or lower the signal. The essentials: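 Cis-regulated reporter units transiently expressed in HepG2 report endogenous transcription-factor activity. Signal: reporter mRNA at 24 h, via RT-PCR and fluorescent capillary electrophoresis. Endpoint derived by bidirectional fitting, DMSO as negative control.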

Test [7] is described as follows: ATG_AP_2_CIS: Attagene CIS-FACTORIAL HepG2 Assay for human Activator Protein 2 (AP-2) (AID 2282932). The note with it: HepG2 AP-2 cis-reporter, Attagene transcription factor profiling; actives raise or lower the signal. An outline of the steps:
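Liver-derived HepG2 line, cis-reporter system measuring endogenous factors; 24 h dosing; reporter mRNA detected by fluorescent RT-PCR and capillary electrophoresis.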

Test [8] in a line: ATG_BRE_CIS: Attagene CIS-FACTORIAL HepG2 Assay for human Bone Morphogenetic Protein (BMP) Response Element (BRE) (AID 2282933). Conditions: HepG2 BMP response element reporter, Attagene transcription factor profiling; actives raise or lower the signal. An outline of the steps: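 Transient MRTU transfection of human HepG2 liver cells; 24 h compound treatment; total RNA isolated, reverse-transcribed, PCR-amplified, 6-FAM labelled, HpaI-cut, capillary electrophoresis. DMSO = negative control/baseline, bidirectional fit.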

For test [9], the target named is Retinoic acid receptor alpha (Homo sapiens) (UniProt P10276). Put plainly: ATG_DR5_RAR_CIS: Attagene CIS-FACTORIAL HepG2 Assay for human Retinoic Acid Receptor Alpha (RARE), DR5 submotif (AID 2282934).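 For AC50: reporter responds to endogenous RAR alpha beta and gamma in HepG2 not RARA alone.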 The note with it: HepG2 Attagene cis-factorial RARE DR5 reporter, mRNA; actives raise or lower the signal. An outline of the steps:
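HepG2 cells transiently transfected with multiplexed reporter units; DR5 cis-element drives reporter through endogenous transcription factors. After 24 h dosing, reporter mRNA quantified by RT-PCR, fluorescent labeling, HpaI digestion and capillary electrophoresis; bidirectional fitting versus DMSO.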

For test [10], the target named is Transcription factor E2F1 (Homo sapiens) (UniProt Q01094). The test is described as follows: ATG_E2F_CIS: Attagene CIS-FACTORIAL HepG2 Assay for human E2F Transcription Factor 1 (AID 2282935). Conditions: HepG2 Attagene cis-reporter, E2F reporter RNA transcripts; actives raise or lower the signal. An outline of the steps:
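Liver-derived HepG2 cells expressing transfected promoter-driven reporter units received test chemical for 24 hours. Signal gains or losses were fitted bidirectionally against DMSO.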

Test [11] is described as follows: ATG_E_Box_CIS: Attagene CIS-FACTORIAL HepG2 Assay for human Enhancer Box (E-box) (AID 2282936). The note with it: HepG2 E-box cis-reporter transcription, actives raise or lower the signal. An outline of the steps:
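In this cell-based setup, HepG2 cells bearing transfected promoter-driven reporter units were exposed to chemicals for 24 h; reporter transcripts were amplified, 6-FAM-labelled, cut with HpaI and sized by capillary electrophoresis.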

Test [12] can be described thus: ATG_M_61_CIS: Attagene CIS-FACTORIAL HepG2 Assay for M61 Transcription Factor (Internal Marker) (AID 2282937). Conditions: HepG2 Attagene CIS-FACTORIAL M61 internal marker reporter; actives raise or lower the signal. An outline of the steps: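 Background-control endpoint: HepG2 cells with cis-regulated reporter constructs, 24 h exposure, reporter mRNA detected via fluorescent primer extension and capillary electrophoresis; values from bidirectional fitting with DMSO baseline.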

The nature of test [13]: ATG_EGR_CIS: Attagene CIS-FACTORIAL HepG2 Assay for human Early Growth Response 1 (EGR1) (AID 2282938). The note with it: HepG2 Attagene CIS-FACTORIAL EGR reporter mRNA; actives raise or lower the signal. The essentials:
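Endpoint derived by bidirectional fitting versus DMSO vehicle. Method: cis-promoter reporter units transfected into HepG2, 24 h dosing, RNA isolation, RT-PCR with 6-FAM primer extension and HpaI digestion, then capillary electrophoresis fluorescence detection.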

A short description of test [14]: APR_HepG2_MicrotubuleCSK_72hr: Apredica 72-hour HepG2 Assay for Microtubule CSK Stabilty (AID 2282919). Conditions: HepG2 microtubule cytoskeleton, high-content imaging, actives raise or lower the signal. An outline of the steps: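 HepG2, 72 hr cmpd exposure, 0.39–200 uM (10 pts, duplicate), 0.5% DMSO. 3.7% formaldehyde fix, 0.5% Triton perm, anti-alpha-tubulin/Cy5 plus Hoechst. HCS fluorescence intensity; bidirectional fit vs DMSO baseline; taxol as positive control.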

A short description of test [15]: APR_HepG2_P-H2AX_24hr: Apredica 24-hour HepG2 Assay for H2AX Phosphorylation (AID 2282920). The note with it: high-content imaging, actives raise or lower the signal. The essentials: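 HepG2, 24 hr, cpd 0.39–200 uM (10 conc, duplicate), DMSO 0.5% v/v final. Fix 3.7% formaldehyde, Triton X-100 permeabilize, anti-phospho-H2A.x 1:200 + Hoechst 2 ug/mL. Imaged, bidirectional fit vs DMSO.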

Test [16] in a line: APR_HepG2_StressKinase_72hr: Apredica 72-hour HepG2 Assay for Stress Kinase (AID 2282921). The note with it: HepG2 stress kinase (phospho-c-Jun) imaging, actives raise or lower the signal. The essentials: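 After a 72 h compound treatment spanning 0.39 to 200 uM, formaldehyde-fixed cells are labelled for phosphorylated c-Jun and nuclei, imaged by automated fluorescence microscopy, and activity is fitted in both directions relative to DMSO controls.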

The nature of test [17]: APR_HepG2_StressKinase_24hr: Apredica 24-hour HepG2 Assay for Stress Kinase (AID 2282922). The note with it: HepG2 stress kinase (phospho-c-Jun) imaging, actives raise or lower the signal. The essentials:
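Read-out: phospho-c-Jun immunofluorescence (Cy3 secondary) quantified by high-content imaging at 20x, nuclei defined by Hoechst 33342. Human HepG2 liver cells dosed 24 hr, 0.39–200 uM, DMSO 0.5% v/v; gain or loss of signal fitted relative to DMSO.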

Test [18] is described as follows: APR_HepG2_MitoMass_72hr: Apredica 72-hour HepG2 Assay for Mitochondrial Mass (AID 2282924).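 Note: MitoTracker Red CMXRos stain intensity per cell imaged as mitochondrial mass.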 The note with it: high-content imaging, actives raise or lower the signal. The essentials:
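Read-out: MitoTracker Red fluorescence intensity from automated imaging (20x, six fields per well) in human HepG2 liver cells. Dosing ran 72 hr, 0.39–200 uM, 0.5% DMSO; bidirectional curve fitting versus DMSO baseline.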

Test [19] can be described thus: APR_HepG2_NuclearSize_72hr: Apredica 72-hour HepG2 Assay for Nuclear Size (AID 2282925). The note with it: high-content imaging, actives raise or lower the signal. The essentials:
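Read-out: nuclear diameter from Hoechst 33342 images (ArrayScan, 20x, six fields/well), via cell-cycle image analysis. HepG2 were dosed 0.39–200 uM for 72 hr in 0.5% DMSO. Bidirectional fit relative to DMSO.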

Retinoic acid receptor alpha (Homo sapiens), sequence (P10276 whole entry, looked up): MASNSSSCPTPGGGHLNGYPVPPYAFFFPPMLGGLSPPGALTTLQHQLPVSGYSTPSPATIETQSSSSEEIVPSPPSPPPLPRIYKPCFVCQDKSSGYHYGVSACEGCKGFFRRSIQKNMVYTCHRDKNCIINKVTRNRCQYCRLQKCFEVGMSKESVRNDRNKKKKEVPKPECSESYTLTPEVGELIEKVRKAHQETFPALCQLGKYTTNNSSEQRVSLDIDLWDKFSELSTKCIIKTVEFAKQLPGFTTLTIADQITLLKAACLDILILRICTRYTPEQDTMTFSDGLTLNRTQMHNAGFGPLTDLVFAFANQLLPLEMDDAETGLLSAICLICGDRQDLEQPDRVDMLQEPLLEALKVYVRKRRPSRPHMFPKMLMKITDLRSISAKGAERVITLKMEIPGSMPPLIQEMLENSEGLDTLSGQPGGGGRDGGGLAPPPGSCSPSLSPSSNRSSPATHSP
CCAAT/enhancer-binding protein beta (Homo sapiens), sequence (P17676 whole entry, looked up): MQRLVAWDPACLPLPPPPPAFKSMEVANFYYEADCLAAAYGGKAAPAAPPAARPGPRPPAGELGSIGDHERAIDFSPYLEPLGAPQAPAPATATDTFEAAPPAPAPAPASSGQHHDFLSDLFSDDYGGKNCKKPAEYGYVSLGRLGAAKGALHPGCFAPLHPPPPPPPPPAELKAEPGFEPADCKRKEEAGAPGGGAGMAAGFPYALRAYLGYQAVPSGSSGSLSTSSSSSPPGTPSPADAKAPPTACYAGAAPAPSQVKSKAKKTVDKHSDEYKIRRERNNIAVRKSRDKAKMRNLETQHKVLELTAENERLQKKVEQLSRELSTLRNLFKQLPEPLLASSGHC
Aryl hydrocarbon receptor (Homo sapiens), sequence (P35869 whole entry, looked up): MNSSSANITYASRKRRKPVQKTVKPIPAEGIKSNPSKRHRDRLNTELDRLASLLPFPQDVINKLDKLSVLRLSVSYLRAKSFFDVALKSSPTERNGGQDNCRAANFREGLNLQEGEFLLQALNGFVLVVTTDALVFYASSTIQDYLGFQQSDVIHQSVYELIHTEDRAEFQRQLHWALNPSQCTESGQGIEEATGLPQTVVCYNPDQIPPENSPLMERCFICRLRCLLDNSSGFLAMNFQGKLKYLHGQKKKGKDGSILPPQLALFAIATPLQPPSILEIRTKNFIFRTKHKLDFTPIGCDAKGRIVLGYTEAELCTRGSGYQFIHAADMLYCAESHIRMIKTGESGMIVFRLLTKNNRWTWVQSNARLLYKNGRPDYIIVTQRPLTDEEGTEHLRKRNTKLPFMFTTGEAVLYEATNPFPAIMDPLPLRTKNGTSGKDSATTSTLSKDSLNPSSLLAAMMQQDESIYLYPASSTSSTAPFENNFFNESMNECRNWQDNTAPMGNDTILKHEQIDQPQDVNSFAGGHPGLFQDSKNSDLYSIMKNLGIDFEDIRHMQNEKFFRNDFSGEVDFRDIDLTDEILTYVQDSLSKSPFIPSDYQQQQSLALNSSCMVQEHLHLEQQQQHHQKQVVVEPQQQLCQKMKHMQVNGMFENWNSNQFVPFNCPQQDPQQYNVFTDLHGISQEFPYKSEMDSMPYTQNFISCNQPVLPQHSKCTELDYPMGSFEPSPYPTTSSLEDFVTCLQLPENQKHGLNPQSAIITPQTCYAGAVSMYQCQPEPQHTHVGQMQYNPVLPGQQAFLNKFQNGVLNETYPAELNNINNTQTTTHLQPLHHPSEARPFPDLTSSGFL
Transcription factor E2F1 (Homo sapiens), sequence (Q01094 whole entry, looked up): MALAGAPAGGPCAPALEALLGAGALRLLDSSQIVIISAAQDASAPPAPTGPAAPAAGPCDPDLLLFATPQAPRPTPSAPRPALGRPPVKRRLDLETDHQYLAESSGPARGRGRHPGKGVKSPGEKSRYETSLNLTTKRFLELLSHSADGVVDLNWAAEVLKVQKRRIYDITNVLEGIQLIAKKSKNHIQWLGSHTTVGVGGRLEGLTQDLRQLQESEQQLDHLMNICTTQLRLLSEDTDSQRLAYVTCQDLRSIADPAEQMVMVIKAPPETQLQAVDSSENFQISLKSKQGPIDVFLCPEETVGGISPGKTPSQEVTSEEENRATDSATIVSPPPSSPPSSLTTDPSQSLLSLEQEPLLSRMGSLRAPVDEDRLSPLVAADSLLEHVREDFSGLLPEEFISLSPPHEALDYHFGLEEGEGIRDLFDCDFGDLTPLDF

With `CC(=O)C(F)(F)C(F)(F)F`, the call in test [1], in [2], in test [3], in test [4], in [5] and in [6] was inactive. The result in [7], in test [8], in [9], in test [10], in test [11] and in [12] was inactive. Besides, the result in test [13] was inactive.
A word on the AC50: it is the midpoint of the concentration-response curve, whichever way the signal moves. `CC(C)(C)c1ccccc1O`: the molecule was classed as inactive in [14], in [15], in test [16], in test [17], in test [18] and in [19]. Also, the molecule was classed as inactive in test [5], in test [7], in test [8], in [10] and in [12]. Besides, the AC50 in [1] was 174 µM (active); in test [2], 163 µM (active); in test [4] it was 100 µM (active); in [6], 75.5 µM (active); in test [13] it was 156 µM (active).
With `Cc1cc(C(C)(C)c2ccc(O)c(C)c2)ccc1O`, the concentration at half-maximal activity (AC50) in test [1] was 21.8 µM (active); in test [3], 89.3 µM (active); in [4] it was 12.1 µM (active); in test [5], 89 µM (active); in test [6] it was 83.9 µM (active); in [9], 21.5 µM (active). The AC50 in test [13] was 32.4 µM (active). In addition, the outcome in [2], in test [7], in [8], in test [10], in test [11] and in test [12] was inactive.
Regarding `COC(=O)Nc1cccc(OC(=O)Nc2cccc(C)c2)c1`, the molecule was called inactive in test [1], in test [2], in test [3], in [4], in test [5] and in test [6]. The molecule was called inactive in [7], in [8], in [9], in test [10], in test [11] and in test [12]. The result in [13] was inactive.
Take `C[C@]12CC[C@@H](O)C[C@@H]1CC[C@@H]1[C@@H]2CC[C@]2(C)C(=O)CC[C@@H]12`: the call in test [1], in test [2], in [3], in [4], in [5] and in test [6] was inactive. Besides, the outcome in test [7], in test [8], in [9], in test [10], in test [11] and in [12] was inactive. Also, in test [13], the result was inactive.
With `Cc1cc(Cl)ccc1N`, the molecule was called inactive in [1], in [2], in test [3], in test [4], in [6] and in test [7]. Also, the outcome in [8], in test [9], in test [10], in test [11], in [12] and in test [13] was inactive. Also, the concentration at half-maximal activity (AC50) in test [5] was 41.4 µM (active) and 33 µM (active).
In the case of `CC(c1ccc(O)cc1)c1ccc(O)cc1`, the result in test [1], in test [2], in test [3], in [4], in test [5] and in test [6] was inactive. Besides, the result in test [7], in [8], in [9], in test [10], in test [11] and in test [12] was inactive. Moreover, the molecule was called inactive in [13].
Consider `O=S1(=O)OC(c2cc(Br)c(O)c(Br)c2)(c2cc(Br)c(O)c(Br)c2)c2ccccc21`, for which the result in [1], in test [2], in test [3], in test [4], in test [6] and in test [7] was inactive. Further, the outcome in test [8], in test [9], in [10], in test [11], in [12] and in test [13] was inactive. Moreover, in test [5], the AC50 is 26 µM (active).
For `O=c1[nH]c2ccccc2n1C1CCN(CCCC(c2ccc(F)cc2)c2ccc(F)cc2)CC1`, the outcome in [1], in test [5], in [6], in test [7], in test [8] and in test [10] was inactive. For the same molecule, the outcome in test [11], in test [12] and in [13] was inactive. In addition, the AC50 in test [2] was 5.75 µM (active); in [3] it was 3.71 µM (active); in test [4] it was 5.83 µM (active); in [9] it was 5.87 µM (active).
